According to PubChem BioAssay:
Values without a mark were called inactive. For some of these results: Results with a measured potency or affinity are listed apart. Active and inactive are the calls of the source. Unless noted, no rule for the calls is given here.

What was measured:
[1] = antimalarial activity against Dd2 strain (AID 2302;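 active = growth inhibition above 50% at the single 2 µM test dose, taken to imply half-maximal potency below 2 µM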;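 also: 0% = DMSO untreated growth and 100% = chloroquine plus artemisinin killed control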); conditions: P. falciparum Dd2 in RBCs, LDH growth readout, 72 h; at 2 µM; stronger effect = higher value
[2] = human hepatoma cell viability loss – ATP luminescence, cytotoxicity control for P. falciparum antimalarial project, primary screen (AID 2303;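 active = inhibition above 50%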;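 also: 0% = DMSO wells and 100% = digitonin-killed cells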); conditions: HepG2 viability, 24-48 h, at 10 µM, stronger effect = higher value
[3] = target: L-lactate dehydrogenase (Plasmodium falciparum (isolate CDC / Honduras)) (UniProt Q27743); assay: PfLDH activity inhibition – cell lysate, 3D7 strain, counter-screen for P. falciparum growth inhibition project (AID 2304);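 also: 0% = vehicle and 100% = reference inhibitor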; conditions: P. falciparum 3D7 crude extract, LDH APAD/NBT absorbance; at 2 µM; stronger effect = higher value
[4] = inhibition of 3D7 malaria parasite growth – strain 3D7 (AID 2306);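 also: 0% = DMSO wells and 100% = chloroquine plus artemisinin control wells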; conditions: P. falciparum 3D7 erythrocytic growth, LDH absorbance, 72 h; at 2 µM; stronger effect = higher value
[5] = target: Calcium-dependent protein kinase 1 (Plasmodium falciparum (isolate 3D7)) (UniProt P62344); assay: PfCDPK1 kinase inhibitors, biochemical, TCAMS library (AID 1159585; cut-off not given, nearly all actives have IC50 up to about 0.98 µM;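 also: inhibitors leave more ATP so luminescence rises with inhibition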); conditions: recombinant PfCDPK1, Kinase-Glo ATP depletion luminescence
[6] = target: Plasmodium falciparum protein kinase 6 (PK6, PF3D7_1337100) (UniProt Q8IDW1); assay: PfPK6 kinase inhibitors, biochemical, TCAMS library (AID 1159586); conditions: recombinant PfPK6, Kinase-Glo ATP depletion luminescence
[7] = target: Protein kinase 7 (PK7), Plasmodium falciparum 3D7 (PF3D7_0213400) (UniProt Q7YTF7); assay: inhibition of Plasmodium PK7 catalytic activity – biochemical, TCAMS antimalarial set, Kinase-Glo luminescence (AID 1159587); conditions: recombinant PfPK7, Kinase-Glo ATP depletion luminescence
[8] = target: Calcium-dependent protein kinase 4 (Plasmodium falciparum (isolate 3D7)) (UniProt Q8IBS5); assay: PfCDPK4 kinase inhibitors, biochemical, TCAMS library (AID 1159588; cut-off not given, nearly all actives have IC50 up to about 0.91 µM); conditions: recombinant PfCDPK4, Kinase-Glo ATP depletion luminescence
Sequence of Calcium-dependent protein kinase 4 (Plasmodium falciparum (isolate 3D7)) (Q8IBS5 whole entry, looked up): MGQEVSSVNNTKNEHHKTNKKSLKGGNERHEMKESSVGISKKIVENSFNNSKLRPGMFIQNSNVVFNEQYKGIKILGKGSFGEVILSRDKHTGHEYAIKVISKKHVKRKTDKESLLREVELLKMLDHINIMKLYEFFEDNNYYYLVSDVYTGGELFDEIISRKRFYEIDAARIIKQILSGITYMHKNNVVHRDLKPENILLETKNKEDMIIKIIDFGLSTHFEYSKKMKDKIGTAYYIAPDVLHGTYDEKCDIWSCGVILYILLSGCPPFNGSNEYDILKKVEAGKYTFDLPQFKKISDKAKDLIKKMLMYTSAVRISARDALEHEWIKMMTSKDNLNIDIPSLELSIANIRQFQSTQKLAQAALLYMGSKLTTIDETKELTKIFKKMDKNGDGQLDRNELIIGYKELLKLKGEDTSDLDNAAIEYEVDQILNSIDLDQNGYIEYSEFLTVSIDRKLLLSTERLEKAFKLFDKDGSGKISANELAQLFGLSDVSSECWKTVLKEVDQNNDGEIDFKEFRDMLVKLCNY

Sequence of Calcium-dependent protein kinase 1 (Plasmodium falciparum (isolate 3D7)) (P62344 whole entry, looked up): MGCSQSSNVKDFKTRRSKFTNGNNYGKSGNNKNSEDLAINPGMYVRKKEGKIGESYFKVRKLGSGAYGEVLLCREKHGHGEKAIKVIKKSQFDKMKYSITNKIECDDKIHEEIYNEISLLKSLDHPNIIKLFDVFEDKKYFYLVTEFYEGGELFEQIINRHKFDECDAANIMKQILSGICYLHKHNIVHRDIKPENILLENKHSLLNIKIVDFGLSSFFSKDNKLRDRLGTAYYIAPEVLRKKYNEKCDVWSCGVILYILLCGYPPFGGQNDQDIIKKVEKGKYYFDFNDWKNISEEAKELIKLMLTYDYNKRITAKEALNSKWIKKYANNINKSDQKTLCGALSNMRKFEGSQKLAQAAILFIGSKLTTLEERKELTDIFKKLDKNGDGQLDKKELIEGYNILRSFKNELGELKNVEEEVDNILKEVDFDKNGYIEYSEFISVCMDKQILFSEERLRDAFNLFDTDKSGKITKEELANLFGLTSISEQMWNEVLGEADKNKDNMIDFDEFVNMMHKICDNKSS
Sequence of L-lactate dehydrogenase (Plasmodium falciparum (isolate CDC / Honduras)) (Q27743 whole entry, looked up): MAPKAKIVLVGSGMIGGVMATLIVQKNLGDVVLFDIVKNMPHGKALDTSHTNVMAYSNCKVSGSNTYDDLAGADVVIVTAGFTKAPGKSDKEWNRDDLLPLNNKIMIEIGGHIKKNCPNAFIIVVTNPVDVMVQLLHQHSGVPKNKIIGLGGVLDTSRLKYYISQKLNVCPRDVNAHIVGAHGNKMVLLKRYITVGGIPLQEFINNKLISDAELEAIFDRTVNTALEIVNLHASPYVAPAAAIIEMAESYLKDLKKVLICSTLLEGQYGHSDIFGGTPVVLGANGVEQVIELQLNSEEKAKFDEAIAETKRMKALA
Sequence of Protein kinase 7 (PK7), Plasmodium falciparum 3D7 (PF3D7_0213400) (Q7YTF7 1-343): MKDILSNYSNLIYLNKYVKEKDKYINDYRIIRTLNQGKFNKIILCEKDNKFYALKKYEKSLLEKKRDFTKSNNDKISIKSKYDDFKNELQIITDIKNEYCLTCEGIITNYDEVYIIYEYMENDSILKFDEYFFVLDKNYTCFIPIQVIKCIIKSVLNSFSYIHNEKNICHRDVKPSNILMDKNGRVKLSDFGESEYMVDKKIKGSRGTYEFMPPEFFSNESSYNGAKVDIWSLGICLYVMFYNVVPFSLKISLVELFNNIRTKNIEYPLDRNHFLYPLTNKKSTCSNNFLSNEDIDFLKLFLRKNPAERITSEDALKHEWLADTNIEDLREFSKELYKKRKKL
Sequence of Plasmodium falciparum protein kinase 6 (PK6, PF3D7_1337100) (Q8IDW1 1-305): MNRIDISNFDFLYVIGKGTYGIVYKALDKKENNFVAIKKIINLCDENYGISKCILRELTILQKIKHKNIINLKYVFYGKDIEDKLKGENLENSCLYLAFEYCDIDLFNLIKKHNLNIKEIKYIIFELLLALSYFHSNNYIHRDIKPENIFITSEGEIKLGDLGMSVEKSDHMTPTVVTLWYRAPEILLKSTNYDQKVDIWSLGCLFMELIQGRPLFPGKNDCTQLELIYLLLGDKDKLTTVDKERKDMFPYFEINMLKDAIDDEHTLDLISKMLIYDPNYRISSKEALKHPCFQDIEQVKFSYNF

SMILES	growth inhibition [1]	inhibition [2]	inhibition [3] [%]	growth inhibition [4]	outcome [5]	outcome [6]	outcome [7]	outcome [8]
c1ccc(CN2CCC(NCc3ccccc3-c3cccc(CNCc4ccc5c(c4)OCO5)c3)CC2)cc1	69% (active)	37%	4	102% (active)	inactive	inactive	inactive	inactive
O=c1cc(NCCC2CC=CCN2Cc2ccc(Cl)c(Cl)c2)[nH]c2ccccc12 (centres undefined)	77% (active)	7%	4	94% (active)	inactive	inactive	inactive	inactive
CN(CCN)Cc1cccc(-c2ccc(-c3nc4ccc(C(F)(F)F)cc4[nH]3)s2)c1	92% (active)	27%	5	100% (active)	inactive	inactive	inactive	inactive
c1cn(-c2ccc(CNc3nccc(Nc4ccc(OCCN5CCOCC5)cc4)n3)cc2)cn1	3%	2%	-2	100% (active)	inactive	inactive	inactive	inactive
c1cc(-c2ccc(CN3CCN(c4ccncc4)CC3)cc2)cc(-c2nc3ccccc3[nH]2)c1	100% (active)	61% (active)	-2	101% (active)	inactive	inactive	inactive	inactive
c1ccc(-c2nnc(-c3ccccn3)nc2NC2CCCCC2)cc1	80% (active)	74% (active)	6	97% (active)	inactive	inactive	inactive	inactive
CCn1cc(CN2C(=O)C(c3ccccc3)(c3ccccc3)N=C2N)cn1	60% (active)	7%	-2	95% (active)	inactive	inactive	inactive	inactive
CC1CCC(NCc2ccc3c(CNC4CCC(C)CC4)c(O)ccc3c2O)CC1 (centres undefined)	99% (active)	4%	-2	101% (active)	inactive	inactive	inactive	inactive
Cc1ccc(-c2nnc(Nc3ccc(CC(N)=O)cc3)c3ccccc23)cc1S(=O)(=O)NCC1CCCO1 (centres undefined)	64% (active)	-6%	6	83% (active)	inactive	inactive	inactive	inactive
Cc1ccc(C2=NNC3(S2)C(=O)Nc2ccc(C)cc23)cc1 (centres undefined)	89% (active)	35%	6	95% (active)	inactive	inactive	inactive	inactive
Cn1cc(C2CCN(CCCCCNC(=O)/C=C/c3ccc(Cl)c(Cl)c3)CC2)c2cc(O)ccc21	-2%	11%	-2	94% (active)	inactive	inactive	inactive	inactive
c1ccc2c(c1)CN(CC1CCOCC1)CC1(CCN(Cc3c[nH]c4cnccc34)CC1)O2	7%	21%	-3	99% (active)	inactive	inactive	inactive	inactive
Cc1cc(NCCC(=O)Nc2ccccc2)nc(NCCc2ccccc2)n1	8%	-8%	-3	99% (active)	inactive	inactive	inactive	inactive
Cn1cnc(CCNC(=O)c2ccc(-c3ccc(-c4nc5ccc(F)cc5[nH]4)cc3)cc2)c1	15%	17%	0	92% (active)	inactive	inactive	inactive	inactive
COc1ccc(C2CC(=O)C3=C(C2)NC(C)=C(C(=O)OC(C)C)C3c2ccc(O)cc2)cc1OC (centres undefined)	98% (active)	-1%	-3	99% (active)	inactive	inactive	inactive	inactive
O=C(Nc1ccc(CCNC2=NCCN2)cc1)Nc1ccc(CCNC2=NCCN2)cc1	66% (active)	6%	4	90% (active)	inactive	inactive	inactive	inactive
COc1ccc2ncc(OC)c(CCN3CC[C@@H](NCc4ccc5c(n4)NC(=O)CS5)[C@H](O)C3)c2n1	99% (active)	21%	4	94% (active)	inactive	inactive	inactive	inactive
O=C(/C=C/c1ccc(Cl)c(Cl)c1)NCCCCCN1CCCN(C(=O)Nc2ccc(Cl)c(Cl)c2)CC1	2%	55% (active)	2	100% (active)	inactive	inactive	inactive	inactive
COc1ccc(NC(=O)Nc2cc(C)nc3cccnc23)cc1Cn1ccnc1	41%	12%	-3	100% (active)	inactive	inactive	inactive	inactive

SMILES	growth inhibition [1]	inhibition [2]	inhibition [3] [%]	growth inhibition [4]	outcome [5]	outcome [6]	outcome [7]	outcome [8]
O=[N+]([O-])c1cccc(CNCC2CCN(Cc3ccc(Cl)c(Cl)c3)CC2)c1	41%	9%	4	101% (active)	inactive	inactive	inactive	inactive
Cc1[nH]c(C)c(-c2ccc(-c3ccc(F)cc3)cc2)c(=O)c1Br	52% (active)	12%	2	94% (active)	inactive	inactive	inactive	inactive
Nc1nc(N)c2c(ccc3c2ccn3Cc2ccccn2)n1	94% (active)	66% (active)	-1	90% (active)	inactive	inactive	inactive	inactive
O=C(NCc1ccccc1)c1ccc(C(=O)NCC2CNCCO2)cc1 (centres undefined)	-1%	4%	-4	92% (active)	inactive	inactive	inactive	inactive
CCc1ccc(NC(=O)c2cccc(CN3CCCN(Cc4ccc(OC)cc4)CC3)c2)cc1	-6%	35%	5	97% (active)	inactive	inactive	inactive	inactive
O=C(Nc1ccc(Oc2ccccc2)cc1)N[C@@H](Cc1ccc(O)cc1)C(=O)NC1CCN(Cc2ccc(O)c([N+](=O)[O-])c2)C1 (some centres undefined)	-3%	-3%	2	101% (active)	inactive	inactive	inactive	inactive
Cc1cc(C2CCN(CCCCNC(=O)c3ccc(NC(=O)c4ccc(Cl)cc4)cc3)CC2)c(C)cc1OCCN(C)C	77% (active)	18%	-1	100% (active)	inactive	inactive	inactive	inactive
CS(=O)(=O)c1ccc(-c2cnc(N)c(-c3ccc(O)cc3)c2)cc1	94% (active)	38%	2	84% (active)	inactive	inactive	inactive	inactive
C=C(C)C1CC=C(CN2CCCC(n3ccc4cc(NC(=O)c5ccco5)ccc43)CC2)CC1 (centres undefined)	95% (active)	13%	1	90% (active)	inactive	inactive	inactive	inactive
O=C(O)/C=C/c1cccc(F)c1F	1%	58% (active)	-1	96% (active)	inactive	inactive	inactive	inactive
c1ccc(CNc2cc(-c3ccccn3)nc(-c3ccccn3)n2)cc1	89% (active)	88% (active)	-2	84% (active)	inactive	inactive	inactive	inactive
Oc1ccccc1-c1nc2cccnc2n1CCc1cccc(C(F)(F)F)c1	36%	4%	-1	93% (active)	inactive	inactive	inactive	inactive
Cc1ccc(-n2c(Cc3cccc4ccccc34)nnc2SCCC#N)c(C)c1	98% (active)	0%	-7	95% (active)	inactive	inactive	inactive	inactive
Oc1ccc(CCNCc2ccc(OCc3ccccc3)c(OCc3ccccc3)c2)cc1	9%	31%	-3	88% (active)	inactive	inactive	inactive	inactive
CC(=O)c1cccc2c(NC(=O)Nc3ccc4nccc(N5CCN(C)CC5)c4c3)cccc12	94% (active)	13%	-3	99% (active)	inactive	inactive	inactive	inactive
COc1ccc(CNCc2ccc(-c3ccc(-c4nc5ccc(F)cc5[nH]4)cc3)cc2)cc1	83% (active)	70% (active)	5	99% (active)	inactive	inactive	inactive	inactive
O=C(/C=C/c1ccc(Cl)c(Cl)c1)NCCCCCN1CCC(NC(=O)Nc2ccc(Cl)c(C(F)(F)F)c2)CC1	19%	76% (active)	-1	99% (active)	inactive	inactive	inactive	inactive
CN(C)CCC1CCN(CCS(=O)(=O)c2cccc(Nc3ccc(-c4ccsc4)cn3)c2)CC1	6%	49%	0	97% (active)	inactive	inactive	inactive	inactive
c1ccc(-c2nc(Nc3ccncc3)sc2-c2ccccc2)cc1	18%	-5%	1	97% (active)	inactive	inactive	inactive	inactive
